Screens (PubChem)
mTORC1 inh: inhibitors of mTORC1 signaling in Tsc2-/- p53-/- MEF cells; Tsc2-/- p53-/- MEF, phospho-rpS6 immunofluorescence/PI, 24 h; Potency, µM (highest dose often 38.3 µM), for inactives: at the top dose activity change, negative = inhibition, hits mostly inhibitors; hit rate 0.78% among 44,000; AID 493208;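 note: potency is the fitted concentration of half-maximal effect; plate controls were DMSO for no effect and rapamycin for full effect; nearly all actives have a fitted effect of over 50% in size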
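Tsc2-/-, p53-/- MEFs (empty-vector stable line) in DMEM + 10% FBS were treated with compounds 24 h at 37 degree Celsius, fixed, and immunostained for phospho-rpS6 (Alexa-488) with propidium iodide counterstain. Laser-scanning cytometry gave % positive cells, normalized against 7.5 nM rapamycin and DMSO.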
GALK inh: inhibitors of human galactokinase (GALK); recombinant GALK, Kinase-Glo ATP luminescence, 1 h; AID 1347072; 44,000 tested, under 10 active; Potency, µM (titrated, usually from 57.5 µM), inactives show at the top dose activity, negative = inhibition, hits mostly inhibitors; P51570;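 note: plate controls were full GALK reaction for no effect and reaction lacking GALK for full effect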
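5 nM GALK with 35 µM ATP and 100 µM galactose in HEPES pH 8.0, MgCl2, NaCl, DTT, BSA; 1 h RT reaction, remaining ATP detected by Kinase-Glo Plus luminescence after 10 min; qHTS concentration series.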
S16 viability: cytotoxicity in S16 Pmp22-F2sN Schwann cells | S16 Pmp22-F2sN Schwann cells viability, CellTiter-Glo, 24 h | Potency, µM (doses to about 57.5 µM), inactives show at the highest dose activity change, negative = cytotoxicity, usual class: cytotoxic | hit rate 0.48% among 43,000 | AID 1508642; note: potency is the fitted concentration of half-maximal effect; % is set by controls: 0 for no effect and ±100 for the full control effect; nearly all actives have a fitted effect of over 65% in size
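Luminescence from CellTiter-Glo, read by CCD camera after a 15 min room-temperature incubation, served as the viability signal. Reporter Schwann cells (S16 Pmp22-F2sN) had been treated with pin-transferred compounds for 24 h at 37C.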
PTAP-TSG101 blk: blocks PTAP binding to human TSG101, validation; Q99816; Fluorescence polarization, FITC-PTAP peptide/Tsg101, 20 min; Potency, µM (doses to about 115 µM), actives largely listed as inhibitors; 44,000 tested, under 10 active; AID 1347069; note: potency is the fitted concentration of half-maximal effect; 0% is about no effect
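Fluorescence polarization: Tsg101 binding domain (10 uM final) in 10 mM HEPES pH 7.5, 0.15 M NaCl, 0.01% Tween 20, 3 mM EDTA, 0.1 mM TCEP; compounds pinned; FITC-PTAP peptide 50 nM final; 20 min, r.t.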
PMP22 txn: PMP22 gene transcription modulation. S16 Pmp22-F2sN Schwann cells, FLuc/NLuc coincidence luminescence, 24 h. Potency, µM (top dose mostly 57.5 µM), inactives show at the highest dose activity change, negative = inhibition, usual class: inhibitors. hit rate 2% among 43,000. AID 1508649; active = clear falling dose curves in both reporters; inconclusive = both reporters move, but less clearly or upward; inactive = either reporter flat; the % is the NLuc reporter signal; note: potency is the fitted concentration of half-maximal effect; % is set by controls: 0 for no effect and ±100 for the full control effect
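Transcriptional readout in edited S16(c9) cells: two luciferases reported from the Pmp22 locus, measured in turn after 24 h compound incubation.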
NLuc saturating: counter-screen for PMP22 expression modulators: NanoLuc inhibition, saturating substrate | shares compounds with PMP22 txn | Potency, µM (titrated, usually from 57.5 µM), for inactives: top-dose activity change, negative = inhibition, actives largely listed as inhibitors | Secreted NLuc enzyme (filtered S16 cell medium), Nano-Glo luminescence | hit rate 4% among 690; note: potency is the fitted concentration of half-maximal effect; % is set by controls: 0 for no effect and ±100 for the full control effect
NLuc Km counter: NanoLuc inhibition at Km substrate, PMP22 artifact check; shares compounds with PMP22 txn; secreted NLuc enzyme, coelenterazine luminescence, Km conditions; Potency, µM (doses to about 57.5 µM), for the others: at the highest dose activity change, negative = inhibition, most hits filed as inhibitors; hit rate 5% among 690; AID 1508639; note: potency is the fitted concentration of half-maximal effect; % is set by controls: 0 for no effect and ±100 for the full control effect
FLuc ctr PMP22: counter-screen for PMP22 expression modulators: firefly luciferase inhibition; shares compounds with PMP22 txn; purified P. pyralis FLuc, luminescence, 10 min; Potency, µM (series often up to 57.5 µM), for the others: top-dose activity, negative = inhibition, most hits filed as inhibitors; 690 tested, under 10 active; AID 1508640; note: % of control where 0% means no effect
Target sequence (P08659 whole entry, looked up): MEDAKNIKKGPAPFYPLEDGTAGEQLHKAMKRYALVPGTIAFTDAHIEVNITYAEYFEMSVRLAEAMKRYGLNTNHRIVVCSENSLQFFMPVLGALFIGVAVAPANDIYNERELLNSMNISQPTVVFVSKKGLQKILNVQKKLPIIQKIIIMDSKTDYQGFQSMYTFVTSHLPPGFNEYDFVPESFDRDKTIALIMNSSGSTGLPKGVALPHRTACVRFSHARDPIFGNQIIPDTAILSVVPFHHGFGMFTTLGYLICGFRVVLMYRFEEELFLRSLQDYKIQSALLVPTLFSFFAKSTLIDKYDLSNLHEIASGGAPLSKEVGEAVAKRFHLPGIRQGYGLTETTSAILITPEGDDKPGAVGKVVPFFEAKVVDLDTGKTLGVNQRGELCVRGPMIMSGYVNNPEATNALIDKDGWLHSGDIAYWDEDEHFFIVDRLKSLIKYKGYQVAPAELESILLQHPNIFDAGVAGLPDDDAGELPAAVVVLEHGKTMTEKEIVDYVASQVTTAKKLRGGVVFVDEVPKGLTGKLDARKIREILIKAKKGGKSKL
S16 F2sN tox cnf: confirmation of cytotoxicity in S16 Pmp22-F2sN Schwann cells (luciferase reporters placed in the Pmp22 gene); AID 1508641; hit rate 7% among 690; Potency, µM (top dose mostly 57.5 µM), without a hit: at the highest dose activity change, negative = viability loss, hits mostly cytotoxic; S16 Schwann cells viability, CellTiter-Glo ATP luminescence, 24 h; shares compounds with PMP22 txn; note: potency is the fitted concentration of half-maximal effect; % is set by controls: 0 for no effect and ±100 for the full control effect
PMP22 txn conf: PMP22 transcription modulation, confirmatory; Potency, µM (series often up to 57.5 µM), for the others: at the top dose activity change, negative = inhibition, hits mostly inhibitors; S16 Schwann cells Pmp22-F2sN, dual luciferase, 24 h; shares compounds with PMP22 txn; hit rate 22% among 690; AID 1508646; active = clear falling dose curves in both reporters; inconclusive = both reporters move, but less clearly or upward; inactive = either reporter flat; the % is the FLuc reporter signal; note: potency is the fitted concentration of half-maximal effect
PMP22 prot conf: rat PMP22 protein level modulation, confirmatory | shares compounds with PMP22 txn | S16 Schwann cells Pmp22-HiBiT, luminescence, 48 h | Potency, µM (highest dose often 27.9 µM), inactives show top-dose activity change, negative = inhibition, usual class: inhibitors | 95 tested, under 10 active
Target sequence (P25094 whole entry, looked up): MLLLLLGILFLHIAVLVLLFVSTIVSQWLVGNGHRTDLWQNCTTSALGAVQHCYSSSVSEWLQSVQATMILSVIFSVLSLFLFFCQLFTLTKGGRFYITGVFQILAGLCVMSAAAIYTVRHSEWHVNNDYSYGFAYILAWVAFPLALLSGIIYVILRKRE
Starred values were filed as active, the others as inactive; i = inactive; u = inconclusive; x = no result given. Compounds with a hit are over-represented: about 2.8% of the library has one in this group of screens. Unless noted, calls come from the whole dose curve; as a rule, active = well fitted curve in the direction sought with a large enough effect; inconclusive = small, poorly fitted or top-dose-only effect, or another doubt; inactive = no such curve, though single readings can be large; an effect the other way counts as inactive or inconclusive.

SMILES	mTORC1 inh	GALK inh	S16 viability	PTAP-TSG101 blk	PMP22 txn	NLuc saturating	NLuc Km counter	FLuc ctr PMP22	S16 F2sN tox cnf	PMP22 txn conf	others
CC(=O)N(Cc1cccnc1)c1nc2c(C)cccc2s1	2%	1%	-7%	i	-15%	x	x	x	x	x
Cc1cccc(-c2nnn3c2nc(NCc2ccc4c(c2)OCO4)c2ccccc23)c1	-11%	7%	0%	i	17µM*	-12%	-20%	-10%	-23%	15µM*
COc1ccc(OCC(=O)NCc2ccc3c(c2)CCN3C(=O)c2cccc(C)c2)cc1	u	3%	-22%	i	20µM*	u	-19%	-21%	-13%	u
COc1ccccc1CCNC(=O)C(=O)NCC(c1ccco1)S(=O)(=O)c1ccc(C)cc1 (configuration not stated)	-14%	1%	u	i	-15%	x	x	x	x	x
Cn1c(=O)oc2cc(S(=O)(=O)N3CCCC(C(=O)NCc4ccc(F)cc4)C3)ccc21 (configuration not stated)	-7%	-1%	-2%	i	-9%	x	x	x	x	x
Cc1cc(C)c(Nc2ncnc3c2cnn3C)c(C)c1	u	-1%	u	i	u	-8%	-1%	4%	-13%	-5%
CCC(C)n1c(=N)c(S(=O)(=O)c2ccccc2)cc2c(=O)n3ccccc3nc21 (configuration not stated)	-17%	u	3%	i	u	x	x	x	x	x
COc1ccc(NC(=O)NCc2cccn2Cc2ccc(F)cc2)cc1OC	-1%	-1%	3%	i	-61%	x	x	x	x	x
O=C(c1ccc(Cl)cc1)N1CCCCC1CCN1CCOCC1 (configuration not stated)	-5%	-3%	8%	i	-10%	x	x	x	x	x
CC(=O)c1ccc(N2CCN(S(=O)(=O)c3cc(-c4noc(C)n4)ccc3C)CC2)cc1	-25%	1%	17%	i	-5%	x	x	x	x	x
COc1nnc(-c2ccc(N3CCCCC3)c(NC(=O)c3ccccc3)c2)c2ccccc12	-2%	0%	u	i	14µM*	u	u	5%	0%	u
COc1nnc(-c2ccc(N3CCCCC3)c(NC(=O)c3ccc(Cl)cc3)c2)c2ccccc12	0%	2%	3%	i	15µM*	u	0%	4%	-8%	u
CCn1c(=O)c2cc(C(=O)N3CCN(c4cccc(OC)c4)CC3)sc2c2ccccc21	-19%	0%	-12%	i	-1%	x	x	x	x	x
CCn1c(CN2CCCCC2)nc2cc(NC(=O)COc3ccccc3C(C)(C)C)ccc21	-1%	-1%	2%	i	14µM*	-11%	2%	1%	1%	u
O=C(NCc1ccc(F)cc1)c1cc(Sc2ccc(F)cc2F)nc2ccccc12	0%	-1%	-3%	i	-30%	x	x	x	x	x
CCN1CCOC(=O)C1CC(=O)Nc1cccc(OC)c1 (configuration not stated)	21µM*	1%	u	i	13µM*	-6%	-1%	6%	u	u
Cn1cc(CN(C(=O)Nc2ccc(Cl)c(Cl)c2)C2CCCCC2)c2ccccc21	-9%	8%	20%	i	-85%	x	x	x	x	x
COc1ccccc1CCNC(=O)Cc1c(C)c2cc3c(C(C)(C)C)coc3c(C)c2oc1=O	3%	0%	1%	i	2%	x	x	x	x	x
CCOC(=O)c1cc2c(=O)n3ccccc3nc2n(CC(C)C)c1=NC(=O)C(C)(C)Oc1ccc(Cl)cc1	3%	-2%	-2%	i	u	x	x	x	x	x
Cc1ccc(S(=O)(=O)NCC(c2ccc(N(C)C)cc2)N2CCCC2)cc1 (configuration not stated)	0%	0%	4%	i	9%	x	x	x	x	x
CCOc1ccc(-c2cn3c(n2)sc2cc(C(=O)NCCCN4CCCCCC4)ccc23)cc1	3%	0%	u	i	u	x	x	x	x	x
COc1ccc(NC(=O)c2nc(S(=O)(=O)Cc3ccc(C)cc3)ncc2Cl)cc1	3.7µM*	-3%	u	i	11µM*	-11%	-15%	3%	u	5.8µM*	PMP22 prot conf=-9%
Cn1cc(CN(C(=O)Nc2ccccc2)C2CCCCC2)c2ccccc21	-6%	1%	u	i	9.5µM*	u	u	-26%	-16%	u
COc1cc(NS(=O)(=O)c2cc(Br)cc3c2N(C(=O)C2CC2)CC3)cc(OC)c1	u	-2%	-19%	i	3.6µM*	14µM*	u	0%	u	18µM*
COCCCn1c(=N)c(C(=O)NC2CCCC2)cc2c(=O)n3cc(C)ccc3nc21	0%	0%	5%	i	-5%	x	x	x	x	x
CC(C)(C)c1ccc(S(=O)(=O)NCc2ccc3c(c2)CCN3C(=O)c2ccccc2)cc1	u	0%	u	i	u	x	x	x	x	x
CCN(CC)C(=O)Cn1c(=O)n(CCCCCC(=O)NCc2ccccc2)c(=O)c2sccc21	0%	-1%	-19%	i	-9%	x	x	x	x	x
COc1ccc(C2=C(C)C(=NCCCN3CCN(c4cc(C)ccc4C)CC3)NS2(=O)=O)cc1	-4%	3%	1%	i	15µM*	-7%	-2%	2%	-5%	u
